Most compounds without a hit are left out; they make up all but 18% or so of the library.
TDP1 cell noCPT: qHTS for Inhibitors of human tyrosyl-DNA phosphodiesterase 1 (TDP1): qHTS in cells in absence of CPT; DT40 Tdp1-/- hTDP1 cells, no CPT, ATP luminescence, 48 h; Potency, µM (doses to about 46.2 µM), without a hit: at the top dose activity change, negative = growth inhibition, usual class: inhibitors; hit rate 15% among 420,000; AID 686978, 2013; further: nearly all actives have a fitted effect of over 55% in size
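Compound effects on proliferation are scored in DT40 Tdp1-/-;hTDP1 cells in the absence of CPT. ATP levels (CellTiter-Glo luminescence) are recorded after a ≥48 hr, 37 °C incubation.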
DT40 TDP1 CPT: DT40-hTDP1 cell growth loss with CPT | chicken DT40 Tdp1-/-;hTDP1 cells + 20 nM CPT, ATP luminescence, 48 h | Potency, µM (series often up to 46.2 µM), without a hit: at the highest dose activity change, negative = growth inhibition, actives largely listed as inhibitors | hit rate 12% among 420,000; further: nearly all actives have a fitted effect of over 55% in size
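Chicken DT40 Tdp1-/- cells complemented with human TDP1, 400 cells/well, exposed to compounds plus 20 nM camptothecin for at least 48 h at 37 C; viability read as ATP content by CellTiter-Glo luminescence.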
VDR inhibitor: vitamin D3 receptor (human) inhibition; hit rate 0.93% among 400,000; VDR-SRC2-3 peptide fluorescence polarization, 2 h; Potency, µM, without a hit: max response, negative = inhibition, actives largely listed as inhibitors; P11473
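Compounds are added to VDR with labelled SRC2-3 coactivator peptide and held 2 h at room temperature. Inhibition of the VDR–peptide interaction is then read as a change in fluorescence polarization.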
KAT2A inh: blocks human GCN5L2 histone acetyltransferase; Q92830; GCN5L2 HAT assay, ThioGlo1 CoA-SH fluorescence; Potency, µM (top dose mostly 58.9 µM), for the others: at the top dose activity change, negative = inhibition, usual class: inhibitors; hit rate 0.21% among 390,000; AID 504327
Target sequence (Q92830 whole entry, looked up): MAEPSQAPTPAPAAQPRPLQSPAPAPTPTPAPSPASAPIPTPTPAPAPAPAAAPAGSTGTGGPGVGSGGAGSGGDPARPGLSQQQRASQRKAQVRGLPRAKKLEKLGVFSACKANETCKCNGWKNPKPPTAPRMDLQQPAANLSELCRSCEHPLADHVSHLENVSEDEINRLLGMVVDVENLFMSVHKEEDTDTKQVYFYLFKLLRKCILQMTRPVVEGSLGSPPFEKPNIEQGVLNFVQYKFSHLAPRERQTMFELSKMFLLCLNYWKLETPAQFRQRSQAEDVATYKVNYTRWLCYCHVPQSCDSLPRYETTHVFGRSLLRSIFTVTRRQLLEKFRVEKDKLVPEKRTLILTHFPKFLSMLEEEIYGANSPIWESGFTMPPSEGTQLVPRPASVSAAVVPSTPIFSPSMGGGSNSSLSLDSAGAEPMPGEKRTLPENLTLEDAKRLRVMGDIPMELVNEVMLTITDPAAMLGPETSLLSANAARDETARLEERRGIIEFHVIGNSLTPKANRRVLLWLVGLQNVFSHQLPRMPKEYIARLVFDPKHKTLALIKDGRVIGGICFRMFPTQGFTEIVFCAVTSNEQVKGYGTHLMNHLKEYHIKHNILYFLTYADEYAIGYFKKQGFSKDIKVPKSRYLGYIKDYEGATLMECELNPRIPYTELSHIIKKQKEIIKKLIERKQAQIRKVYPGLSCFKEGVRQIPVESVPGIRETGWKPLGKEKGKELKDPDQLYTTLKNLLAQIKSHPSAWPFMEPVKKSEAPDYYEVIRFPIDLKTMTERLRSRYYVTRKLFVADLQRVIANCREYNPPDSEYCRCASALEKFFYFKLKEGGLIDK
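Titration-based screen in which CoA formation is detected via maleimide probe ThioGlo1 (50uM) turning fluorescent on thiol reaction; substrates H3(1-25) 75uM and acetyl-CoA 70uM, GCN5L2 20nM, 20 min incubation at room temperature.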
TDP1 inh: blocks human tyrosyl-DNA phosphodiesterase 1 | Potency, µM (highest dose often 130 µM), for inactives: at the highest dose activity change, negative = inhibition, hits mostly inhibitors | recombinant TDP1, AlphaScreen DNA substrate cleavage | hit rate 0.28% among 350,000; further: nearly all actives have a fitted effect of over 40% in size
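Compounds were preincubated with Tdp1 (1 nM final) for 15 min at room temperature before substrate (15 nM final) started a 5 min reaction; beads (10 ug/ml final) were then added for 10 min before AlphaScreen detection.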
PLK1 PBD inh: blocks phosphopeptide binding to human PLK1 polo-box domain | Plk1 PBD binding of FITC phosphopeptide, fluorescence polarization | hit rate 2.8% among 360,000 | Potency, µM, for the others: max response, negative = inhibition, hits mostly inhibitors | AID 720504 | P53350; further: series mostly up to about 57 µM; nearly all actives have a fitted effect of over 65% in size
Numbers without * were called inactive; ? = inconclusive; / = no result shown; ! = repeats disagree; [ ] = dose if it differs, or a comment. The call rests on the fitted dose curve; in most records, active means well fitted curve in the direction sought with a large enough effect; inconclusive means small, poorly fitted or top-dose-only effect, or another doubt; inactive means no such curve, though single readings can be large; an effect the other way counts as inactive or inconclusive. On the % scale 0 is the no-effect control and ±100 the full control effect; potency means the concentration at half of the fitted maximal effect.

SMILES	TDP1 cell noCPT	DT40 TDP1 CPT	VDR inhibitor	KAT2A inh	TDP1 inh	PLK1 PBD inh
N#CC1(NC(=O)CN2CCN(S(=O)(=O)c3ccccc3F)CC2)CCCC1	4%	-7%	-11%	-6%	-8%	-1%
O=C(NCC1CCN(c2ccc(S(=O)(=O)N3CCOCC3)cc2)CC1)c1cccc(Cl)c1	12µM*	?	0%	-4%	0%	8%
COc1ccc(C2Nc3ccccc3C(=O)N2Cc2ccccc2)cc1COc1ccccc1F (centres undefined)	14µM*	?	-9%	/	0%	/
COc1cccc(-c2nnc(-c3ccccc3NC(=O)c3cccc(C(F)(F)F)c3)o2)c1	-12%	-8%	9%	0%	3%	/
CC1(C)CC(=O)C(C=NCCO)=C(O)C1	?	18µM*	-16%	1%	1%	27µM*
Cc1ccc(C)c(C(=O)COc2ncnc3ccccc23)c1	?	18µM*	-11%	-3%	0%	1%
COc1ccc(F)cc1CN1CCN(c2ncnc3scc(-c4ccccc4)c23)CC1	16µM*	15µM*	6%	-5%	8%	2%
CCN(C(=O)Cn1c(=O)n2nc(CCn3nc(C)cc3C)nc2c2ccccc21)c1cccc(C)c1	-23%	-22%	-10%	6%	5%	-4%
CCN(CC)CCNC(=O)c1ccc(NC(=O)c2c(C)nn(-c3ccc(F)cc3)c2Cl)cc1	-9%	-18%	2%	-4%	2%	0%
Cc1noc(C)c1S(=O)(=O)N(C)C[C@H]1Oc2ccc(NC(=O)CCC(F)(F)F)cc2C(=O)N([C@H](C)CO)C[C@@H]1C	1%	6%	28%	0%	0%	-12%
CCOc1ccc(NC(=O)Cn2c(=O)c(CNc3ccc(OC)cc3)cc3ccc(OC)cc32)cc1	/	/	4%	2%	3%	/
O=C(Nc1ccc2nc3n(c(=O)c2c1)CCCCC3)C(=O)N1CCN(c2ccc(F)cc2)CC1	?	?	?	3%	5%	6.7µM*
c1ccc2sc(NC3=NCN(C4CCCCC4)CN3)nc2c1	?	?	6%	-4%	9%	-5%
S=C1SCN(Cc2ccccc2)CN1Cc1ccccc1	?	8.4µM*	16%	?	0%	0%
COc1ccc(NS(=O)(=O)c2ccc(C(=O)N3CCN(Cc4ccccc4)CC3)cc2)cc1	?	12µM*	6%	-6%	6%	3%
CCOc1ccc(CCNC(=O)c2ccc3c(=O)[nH]c4c(C(=O)NC(C)C)sc(=S)n4c3c2)cc1	13µM*	23µM*	-1%	-18%	-13%	?
Brc1ccccc1-n1nnc(-c2cnc3ccccc3c2)n1	18µM*	?	-20%	/	/	-7%
C=C(C)C(=O)Nc1cccc(C2=NOC3(C2)C[C@@H](C(N)=O)N(C(=O)C2(C)CC2)C3)c1 (some centres undefined)	-14%	1%	7%	-35%	11µM*	?
Cc1ccc(C(C(=O)NCc2ccccc2)N(C(=O)c2ccccn2)c2ccccc2)o1 (centres undefined)	?	-12%	9%	0%	/	-11%
CCOCCc1nn2c(=O)cc(COC(=O)c3ccc(NC(=O)C(C)(C)C)cc3)nc2s1	13µM*	16µM*	-7%	2%	6%	/
COC(=O)c1ccc2cc(OC)c(OC)cc2c1	?	-22%	/	/	/	-12%
O=C(C1c2ccccc2Oc2ccccc21)N1CCN(c2ccc(Cl)cc2)CC1	15µM*	?	?	-12%	7%	-14%
CC1=NNC(=O)C1C(c1ccc(Cl)cc1)C(C#N)C#N (centres undefined)	?	0%	79µM*	-1%	/	21µM*
O=C1c2ccccc2C(=O)N1CCc1c(-c2[nH]c3ccccc3c2CCN2C(=O)c3ccccc3C2=O)[nH]c2ccccc12	18µM*	21µM*	6%	/	/	-9%
COc1ccc(S(=O)(=O)NCc2cccnc2)cc1OC	-2%	12%	15%	3%	/	1%
SMILES	TDP1 cell noCPT	DT40 TDP1 CPT	VDR inhibitor	KAT2A inh	TDP1 inh	PLK1 PBD inh
COc1ccc(Nc2nc(NN)nc(Nc3ccc(OC)cc3)n2)cc1	13µM*	?	-6%	?	/	2%
CCN(CC)CCn1c(=N)n(CC(=O)c2ccc(C)cc2)c2ccccc21	13µM*	16µM*	12%	?	/	4%
N#Cc1ccccc1NC(=O)c1cnc(N2CCOCC2)c2ccccc12	?	?	-10%	-5%	5%	/
O=C(CSc1nnc(COc2ccc(Cl)cc2)o1)N(c1ccccc1)C1CCS(=O)(=O)C1 (centres undefined)	13µM*	?	/	/	/	0%
CN(C)c1ncc2nc(-c3cc(F)cc(F)c3)c(=O)n(CCc3ccccc3)c2n1	-5%	-27%	-3%	19%	/	/
CC(=O)c1cc(-c2ccc(F)cc2)n(CCC(=O)Nc2nc3ccc(C)cc3s2)c1C	16µM*	26µM*	7%	-2%	7%	/
O=C(c1ccco1)N1CCN(CCOCCOc2cccc3ccccc23)CC1	?	?	20%	2%	4%	-3%
CC(C)c1ccc(NC(=S)Nc2ccc(OC(F)(F)F)cc2)cc1	23µM*	18µM*	0%	-1%	8%	-8%
COc1cccc(C(c2nnnn2C2CCCC2)N2CCN(C/C=C/c3ccccc3)CC2)c1OC (centres undefined)	?	?	/	/	/	3%
CN(C)c1nc(Cl)nc2c1nc(Cl)n2C1CCCCO1 (centres undefined)	-19%	3%	-5%	/	/	-3%
Cc1ccc(C)c(Sc2ccc(S(=O)(=O)Nc3ccc(C(=O)O)cc3)cc2)c1	3%	-4%	-24%	?	3%	?
Cc1ccc(NS(=O)(=O)c2ccc(C(=O)NNC(=O)c3ccccc3O)cc2)cc1	23µM*	?	10%	-20%	/	-2%
Cc1ccc(N(Cc2cccs2)C(=O)c2ccco2)cc1	?	?	7%	-13%	-4%	/

From PubChem
